Source: the antibiotic and cytotoxicity screens of Wong et al. (2023)
About 3,300 (8.5%) of roughly 39,000 compounds were called active. This excerpt belongs to a sample that is enriched for actives.

What follows are compounds tested on HepG2 (assay: cytotoxicity call (relative viability < 0.9)). Settings: 10 µM.
In the case of `C[C@@H]1CN([C@H](C)CO)C(=O)c2cc(NC(=O)Nc3cccc4ccccc34)ccc2O[C@@H]1CN(C)Cc1ccc(C(=O)O)cc1`, the cytotoxicity call is reported as “inactive”.
In the case of `CC1(C)S[C@@H]2[C@H](NC(=O)[C@H](N)c3ccc(O)cc3)C(=O)N2[C@H]1C(=O)O`, the cytotoxicity call is reported as “inactive”.
With `CO[C@@H](CN(C)C(=O)C1CCOCC1)[C@@H](C)CN(C(=O)Nc1ccc(C(F)(F)F)cc1)[C@@H](C)CO` the cytotoxicity call was “inactive”.
With `O=C(C[C@H]1CC[C@@H]2[C@H](COC[C@@H](O)CN2C(=O)Nc2cccc(Cl)c2)O1)NCc1ccccc1F` the cytotoxicity call was “active”.
For `C[C@H]1CCCCO[C@@H](CN(C)C(=O)Nc2ccc3c(c2)OCO3)[C@@H](C)CN([C@@H](C)CO)C(=O)c2cc(NC(=O)Nc3ccc(C(F)(F)F)cc3)ccc2O1`, the cytotoxicity call was “inactive”.
In the case of `Cc1noc(C)c1S(=O)(=O)Nc1cccc2c1O[C@@H](CN(C)C(=O)Nc1ccccc1)[C@@H](C)CN([C@H](C)CO)C2=O`, the cytotoxicity call is reported as “inactive”.
For `CC(C)NCC(O)c1cc(O)cc(O)c1` (centres undefined), the cytotoxicity call was “active”.
In the case of `C[C@@H]1CCCCO[C@@H](CN(C)CC2CCCCC2)[C@H](C)CN([C@H](C)CO)C(=O)c2cc(NS(=O)(=O)c3ccccc3)ccc2O1`, the cytotoxicity call is reported as “inactive”.
In the case of `CC1(C)C(=O)C=CC2(C)C1CC(=O)C1(C)C2CCC2(C)C(c3ccoc3)OC(=O)C3OC321` (centres undefined), the cytotoxicity call is reported as “active”.
In the case of `C[C@@H]1CCCCO[C@@H](CN(C)Cc2ccc(Cl)c(Cl)c2)[C@H](C)CN([C@@H](C)CO)C(=O)c2cc(NC(=O)c3ccccc3)ccc2O1`, the cytotoxicity call is reported as “active”.
With `COc1ccc(CN(C)C[C@@H]2OCCCC[C@@H](C)Oc3ccc(NC(=O)Nc4ccc(OC)cc4)cc3C(=O)N([C@H](C)CO)C[C@H]2C)cc1` the cytotoxicity call was “inactive”.
For `COc1ccc([Si](C)(C)[C@@H]2[C@@H](CCn3cc([C@H](O)c4ccccc4)nn3)O[C@]3(C(=O)N(c4ccccc4)c4ccccc43)[C@H]2C)cc1`, the cytotoxicity call was “inactive”.
`CCOC(=O)CSc1nc(=O)cc(C)[nH]1` was tested, and the cytotoxicity call was “inactive”.
In the case of `C[C@H](CO)N1C[C@H](C)[C@@H](CN(C)Cc2ccc(Oc3ccccc3)cc2)Oc2ccc(NS(=O)(=O)c3cccs3)cc2CC1=O`, the cytotoxicity call is reported as “inactive”.
With `C[C@@H]1CN([C@@H](C)CO)C(=O)c2cc(NC(=O)Nc3ccc4c(c3)OCO4)ccc2O[C@@H]1CN(C)Cc1ccc(C(F)(F)F)cc1` the cytotoxicity call was “inactive”.
`Cc1noc(C)c1S(=O)(=O)Nc1ccc2c(c1)C(=O)N([C@H](C)CO)C[C@H](C)[C@H](CN(C)C(=O)Nc1ccccc1)O2` was tested, and the cytotoxicity call was “inactive”.
`CCS(=O)(=O)N1C[C@]2(CCN(CC2)C(=O)c2cccnc2)c2c(n(c3cc(ccc23)OC)C)[C@@H]1CO` was tested, and the cytotoxicity call was “inactive”.
For `C[C@H](CO)N1C[C@H](C)[C@@H](CN(C)S(=O)(=O)c2cn(C)cn2)Oc2ccc(NC(=O)C3CC3)cc2CC1=O`, the cytotoxicity call was “inactive”.
`C[C@@H]1CN([C@H](C)CO)C(=O)c2cc(NC(=O)Nc3ccc4c(c3)OCO4)ccc2O[C@@H](C)CCCCO[C@@H]1CN(C)Cc1ccc(C(F)(F)F)cc1` was tested, and the cytotoxicity call was “inactive”.
With `Cc1ccc(S(=O)(=O)NCC[C@@H]2CC[C@@H](NS(=O)(=O)c3ccccc3Cl)[C@@H](CO)O2)cc1` the cytotoxicity call was “inactive”.
For `C[C@@H]1CN([C@H](C)CO)C(=O)c2cc(-c3cccc(C(=O)N(C)C)c3)cnc2O[C@H]1CN(C)S(=O)(=O)c1cccc(F)c1`, the cytotoxicity call was “inactive”.
With `COc1ccc(NC(=O)Nc2cccc3c2O[C@@H](CN(C)C(=O)Nc2cccc4ccccc24)[C@H](C)CN([C@@H](C)CO)C3=O)cc1` the cytotoxicity call was “inactive”.
For `CN1C(=O)c2cc(NC(=O)C3CCOCC3)ccc2OC[C@H]2O[C@H](CC(=O)NCc3ccccc3F)CC[C@H]21`, the cytotoxicity call was “inactive”.
`O=C(C[C@H]1CC[C@H]2[C@@H](COC[C@H](O)CN2C(=O)Nc2cccc(Cl)c2)O1)NCc1ccccc1F` was tested, and the cytotoxicity call was “inactive”.
`O=C(N/N=C/c1ccc(B(O)O)cc1)c1ccccc1O` was tested, and the cytotoxicity call was “inactive”.
`C[C@H](O)C#Cc1cnc2c(c1)C(=O)N([C@@H](C)CO)C[C@H](C)[C@H](CN(C)C(=O)Nc1ccc(C(F)(F)F)cc1)O2` was tested, and the cytotoxicity call was “inactive”.
`COCCOC(=O)N1C(=O)[C@@]2(c3cc(C#CCC(C(=O)OC)C(=O)OC)ccc31)[C@H](c1ccc(OCCO)cc1)N1[C@H](c3ccccc3)[C@H](c3ccccc3)OC(=O)[C@H]1[C@@H]2C(=O)N1CCCCCCC1` was tested, and the cytotoxicity call was “inactive”.
`O=C(CCCCCNC(=O)OCc1ccc(CO[C@H]2C[C@@H](C3CCCCC3)C=C(C(=O)N3CCN(Cc4ccccc4)CC3)O2)cc1)NO` was tested, and the cytotoxicity call was “inactive”.
With `C[C@@H]1CN([C@@H](C)CO)C(=O)c2cc(NC(=O)Cn3cnnn3)ccc2O[C@H]1CN(C)Cc1ccc(C(F)(F)F)cc1` the cytotoxicity call was “inactive”.
In the case of `C[C@@H]1CCCCO[C@H](CN(C)C(=O)Nc2ccccc2)[C@H](C)CN([C@H](C)CO)C(=O)c2cc(NC(=O)c3ccncc3)ccc2O1`, the cytotoxicity call is reported as “inactive”.
With `C[C@@H]1CN([C@@H](C)CO)C(=O)Cc2cc(NC(=O)Nc3cccc4ccccc34)ccc2O[C@@H]1CN(C)C(=O)Nc1cccc2ccccc12` the cytotoxicity call was “inactive”.
`Cc1cc(C(=O)Nc2cccc3c2O[C@H](CN(C)Cc2ccc(Oc4ccccc4)cc2)[C@@H](C)CN([C@H](C)CO)C3=O)n(C)n1` was tested, and the cytotoxicity call was “active”.
In the case of `C[C@@H]1CN(CCO[Si](C)(C)C(C)(C)C)C(=O)c2cc(NC(=O)Nc3ccccc3)ccc2O[C@@H](C)CCCCO[C@H]1CN(C)S(=O)(=O)c1ccc(F)cc1`, the cytotoxicity call is reported as “inactive”.
In the case of `COc1ccc(NC(=O)Nc2ccc3c(c2)C(=O)N([C@@H](C)CO)C[C@H](C)[C@@H](CN(C)CC2CCCCC2)OCCCC[C@H](C)O3)cc1`, the cytotoxicity call is reported as “inactive”.
For `Cc1cc(C(=O)O)c(=O)[nH]c1C`, the cytotoxicity call was “inactive”.
For `CC(CN(C)C)CN1c2ccccc2Sc2ccccc21.O=C(O)C(O)C(O)C(=O)O` (centres undefined), the cytotoxicity call was “active”.
In the case of `Cc1ccc(S(=O)(=O)N(C)C[C@@H]2Oc3ccc(NC(=O)Nc4ccc(C(F)(F)F)cc4)cc3CC(=O)N([C@@H](C)CO)C[C@@H]2C)cc1`, the cytotoxicity call is reported as “active”.
With `C[C@@H]1CN([C@H](C)CO)C(=O)c2cc(NC(=O)CCC(F)(F)F)ccc2O[C@@H]1CN(C)Cc1ccc(Oc2ccccc2)cc1` the cytotoxicity call was “inactive”.
In the case of `C[C@H]1CN([C@@H](C)CO)C(=O)Cc2cc(NC(=O)c3ccncc3)ccc2O[C@@H]1CN(C)S(=O)(=O)c1cccs1`, the cytotoxicity call is reported as “inactive”.
